This is a sample that favours compounds with a hit; in the whole collection about 3% have one here.
pS6 MEF inh = Acumen qHTS Assay for Inhibitors of the mTORC1 Signaling Pathway in MEF (Tsc2-/-, p53-/-) Cells: Sytravon. Tsc2-/- p53-/- MEF, phospho-rpS6 immunofluorescence/PI, 24 h. Potency, µM (series often up to 38.3 µM), inactives show top-dose activity change, negative = inhibition, actives largely listed as inhibitors. hit rate 0.78% among 44,000. AID 493208, 2011;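 also: plate controls were DMSO for no effect and rapamycin for full effect; nearly all actives have a fitted effect of over 50% in size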
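Read-out: phospho-S6 Alexa-488 intensity over PI intensity per well, scored as % active cells using thresholds from rapamycin (7.5 nM) and DMSO controls. Tsc2-/-, p53-/- MEFs exposed to compound for 24 h; PI cell count recorded as viability.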
p53null 39C tox = qHTS Screen for Compounds that Selectively Target Cancer Cells with p53 Mutations: Cytotoxicity of p53 Null Cells at the Nonpermissive Temperature | hit rate 0.97% among 55,000 | Potency, µM (doses to about 46.1 µM), for inactives: top-dose activity, negative = cell killing, most hits filed as cytotoxic | H1299 p53-null (neo) cells, 39C, ATPlite viability, 24 h;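 also: 0% = DMSO only and -100% = full killing by 100 µM tamoxifen; nearly all actives have a fitted effect of over 50% in size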
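Following overnight plating at 37C (600 cells/well), H1299-neo or H1299-p53A138V cells are dosed up to 46 uM. Incubation lasts 24 hr at 39C before ATP detection.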
p53null 32C kill = qHTS Screen for Compounds that Selectively Target Cancer Cells with p53 Mutations: Cytotoxicity of p53 Null Cells at the Permissive Temperature; Potency, µM (highest dose often 46.1 µM), without a hit: at the top dose activity change, negative = cytotoxicity, hits mostly cytotoxic; hit rate 0.62% among 55,000; H1299-neo p53 null cells, ATP luminescence, 24 h, 32C;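 also: 0% = DMSO only and -100% = full killing by 100 µM tamoxifen; nearly all actives have a fitted effect of over 55% in size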
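Cytotoxicity: H1299-neo (no p53), 32C, 24 h treatment. Concentrations up to 46 uM. Readout cellular ATP, luminescence. Normalization to DMSO basal and tamoxifen 100 uM maximal kill.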
PMP22 txn prim = Cell-based coincidence reporter assay to measure PMP22 gene transcription in S16 Pmp22-F2sN cells - Primary screen | S16 Pmp22-F2sN Schwann cells, FLuc/NLuc coincidence luminescence, 24 h | Potency, µM (top dose mostly 57.5 µM), for inactives: at the highest dose activity change, negative = inhibition, most hits filed as inhibitors | hit rate 2% among 43,000 | AID 1508649, 2021; active = clear falling dose curves in both reporters; inconclusive = both reporters move, but less clearly or upward; inactive = either reporter flat; the % is the NLuc reporter signal
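qHTS, 1536-well. Cells seeded, compounds added by pin tool, 24 h 37C. Nano-Glo reagent 1 (lysis/FLuc), 10 min RT, read; Stop&Glo, 10 min RT, read NLuc.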
S16 viability = Cell viability qHTS assay in S16 Pmp22-F2sN cells. S16 Pmp22-F2sN Schwann cells viability, CellTiter-Glo, 24 h. Potency, µM (series often up to 57.5 µM), without a hit: top-dose activity change, negative = cytotoxicity, usual class: cytotoxic. hit rate 0.48% among 43,000; also: nearly all actives have a fitted effect of over 65% in size
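S16 Pmp22-F2sN Schwann cells (500-1,000/well) in phenol-red-free DMEM with 10% FBS received 23 nL compound by pin tool for 24 h at 37 °C. Viability was then read as CellTiter-Glo luminescence after 15 min at room temperature.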
SKOV3 invasion = Primary qHTS assay for Inhibitors of ovarian cancer metastasis using an organotypic tumor microenvironment (TME) model. hit rate 0.1% among 46,000. Potency, µM (series often up to 45.8 µM), inactives show top-dose activity change, negative = inhibition, actives largely listed as inhibitors. SKOV3ip1-GFP adhesion/invasion on 3D omental model, fluorescence. AID 1963576, 2024;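 also: plate controls were DMSO wells for no effect and tomatine positive control wells for full effect; nearly all actives have a fitted effect of over 65% in size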
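Adhesion/invasion was scored as fixed GFP-labeled SKOV3ip1 cell counts (488/509 nm), normalized to DMSO and tomatine controls. Cancer cells in serum-free medium, with four compound doses (0.36-46 umol/L), sat 2 hr at RT then 16 hr at 37 C on a 48 hr fibroblast/mesothelial/ECM culture.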
The depositor's hits bear a star; i = inactive; ? = inconclusive; . = not tested or not shown; [ ] = another dose, or the depositor's remark. Unless noted, calls follow the shape of the dose curve; as a rule, active = well fitted curve in the direction sought with a large enough effect; inconclusive = small, poorly fitted or top-dose-only effect, or another doubt; inactive = no such curve, though single readings can be large; an effect the other way counts as inactive or inconclusive. Unless noted, % is scaled to controls: 0 for no effect and ±100 for the full control effect; potency is read from the fitted curve at half-maximal effect.

SMILES	pS6 MEF inh	p53null 39C tox	p53null 32C kill	PMP22 txn prim	S16 viability	SKOV3 invasion
Cc1ccc(S(=O)(=O)NCCc2nnc3ccc(SCc4ccccc4C)nn23)cc1	2.5%	15.8µM*	5.2%	-28.0%	-1.4%	-1.0%
COc1ccc(Nc2nc(N)c3cc(OC)c(OC)cc3n2)cc1	18.5µM*	?	?	?	?	?
CCOC(=O)c1ccc(Nc2nc(C(=O)OCC)nc3ccccc23)cc1	-16.1%	-6.2%	-6.2%	?	22.6%	-0.9%
CCn1cc(-c2ccnc3[nH]c(-c4cccc(CN(C)C)c4)cc23)c(-c2ccc(NC(=O)N(C)C)cc2)n1	.	.	.	.	.	1.4%
CCOc1ccc(Nc2nc(Nc3ccc(OCC)cc3)nc(N3CCOCC3)n2)cc1	2.33µM*	-0.1%	2.0%	4.6%	4.4%	-7.5%
COc1ccc2c(c1)Cc1sc(NC(=O)c3cccc(Cl)c3)nc1-2	-9.0%	5.1%	15.8µM*	-27.5%	?	1.0%
CCOCc1cc(CN2CCN(c3ccccc3OC)CC2)c(O)c2ncccc12	?	1.26µM*	1.0%	?	3.16µM*	i
Cc1csc(-c2nnc(Nc3ccc(Oc4ncccc4-c4ccnc(N)n4)cc3)c3ccccc23)c1	.	.	.	.	.	26.0%
CC(C)(C)c1ccc(C(=O)NCC(c2cccs2)S(=O)(=O)c2ccccc2)cc1 (configuration not stated)	-9.6%	5.7%	14.9%	?	?	-13.8%
Cc1ccc(C2=CC(c3ccccc3F)n3c(nc4ccccc43)N2)cc1C (configuration not stated)	-0.7%	?	12.6µM*	?	?	-5.5%
Clc1ccc(-c2cn3cc(Cc4ccccc4)sc3n2)cc1	-3.7%	15.8µM*	?	9.7%	23.3%	5.4%
CCOc1ccc(C(=O)Nc2ccc(C(=O)OCc3cc(=O)n4c(C)csc4n3)cc2)cc1	3.8%	12.6µM*	?	?	-23.3%	i
Nc1nc(=O)n([C@H]2C[C@H](O)[C@@H](CO)O2)cc1F	.	.	.	.	.	26.5%
Cc1ccccc1NC(=O)CSc1ncc2c(n1)-c1ccccc1N(C)S2(=O)=O	-3.0%	2.8%	-7.0%	10.6%	0.3%	-9.5%
CCCCCCn1c(/C=C/c2ccccc2)nc2ccccc21	7.7%	12.6µM*	-21.9%	-49.9%	-20.0%	-0.1%
Oc1ccc(NCc2ccccc2OCc2ccc(Cl)cc2)cc1	?	?	-26.0%	?	20µM*	i
COc1ccc(-c2c(-c3ccc(O)cc3O)n[nH]c2C)cc1	.	.	.	.	.	-8.2%[92.2 µM]
Cc1ccc(NC(=O)CCc2c(C)nn(-c3ccc(N4CCCCC4)nn3)c2C)cc1F	-14.3%	7.94µM*	?	.	.	i
CCOC(=O)c1cccc(NS(=O)(=O)c2ccc(-c3cnc(C4CC4)o3)cc2)c1	-18.1%	1.3%	-5.8%	10.6µM*	?	i
CCOCCc1nn2c(=O)cc(COC(=O)c3ccccc3NC(=O)CC(C)C)nc2s1	6.2%	-8.5%	-10.2%	?	-1.6%	12.2%
CCOCCc1nn2c(=O)cc(COC(=O)c3ccc(NC(=O)C(C)(C)C)cc3)nc2s1	4.0%	0.5%	-4.6%	8.2%	-19.7%	-6.6%
Fc1ccc(Nc2nc3nonc3nc2Nc2cccc(C(F)(F)F)c2)cc1	?	5.62µM*	?	7.27µM*	8.91µM*	-2.9%
COc1cccc(/C=C/C(=O)Nc2ccc3nc(N4CCN(C)CC4)cc(C)c3c2)c1OC	?	20µM*	?	?	31.6µM*	?
COc1ccc(N2CCN(C(=O)C3CCCN(S(=O)(=O)c4ccc5c(c4)oc(=O)n5C)C3)CC2)cc1 (configuration not stated)	-1.4%	-11.9%	-5.0%	?	-4.9%	7.7%
O=C(N[C@@H](c1ccccc1)[C@@H]1CCCCN1)c1cccc(C(F)(F)F)c1Cl	.	.	.	.	.	3.6%
SMILES	pS6 MEF inh	p53null 39C tox	p53null 32C kill	PMP22 txn prim	S16 viability	SKOV3 invasion
CCc1cncnc1N1CCN(Cc2nc3ccc(C(F)(F)F)cc3[nH]2)CC1	.	.	.	.	.	-13.5%
O=C(CC1(O)C(=O)N(CCc2ccccc2)c2ccc(Br)cc21)c1ccccc1O (configuration not stated)	18.5µM*	?	8.9%	?	?	-8.4%
CCOc1cc(C(c2c(C)[nH]n(-c3ccccc3)c2=O)c2c(C)[nH]n(-c3ccccc3)c2=O)ccc1O	6.8%	-12.3%	3.8%	9.46µM*	-3.3%	?
COc1ccc(C(=O)NC(c2ccc(Cl)cc2)c2cc(Cl)c3cccnc3c2O)cc1 (configuration not stated)	1.7%	17.0%	?	?	3.98µM*	1.6%
COc1ccc(CNCCC(c2ccc3c(c2)OCO3)c2ccccc2OC)cc1 (configuration not stated)	?	12.6µM*	3.6%	?	?	?
CC(=O)N1c2ccc(S(=O)(=O)NCC3CCC(C(=O)Nc4ccccc4C)CC3)cc2CC1C (configuration not stated)	-25.7%	-9.1%	-3.4%	-27.0%	-8.4%	9.8%
COc1ccc(S(=O)(=O)Nc2cccc(-c3ccc(N4CCCCC4)nn3)c2)cc1F	-1.4%	20µM*	12.6µM*	.	.	-10.5%
COc1ccccc1Nc1nn2c(=O)c3ccc(C(=O)NCc4cccs4)cc3nc2s1	-5.4%	?	10µM*	10µM*	7.94µM*	i
COc1ccc(C(=O)Nc2cc(C(C)C)c(O)c(S(=O)(=O)c3ccc(Cl)cc3)c2C)cc1	-1.5%	-12.1%	2.7%	18.5%	-6.6%	1.4%
O=C1NC(=O)C(=Cc2ccc(-c3ccc(F)cc3O)o2)S1	.	.	.	.	.	-1.9%
C[C@H](O)[C@@H]1C(=O)N2C(C(=O)O)=C(S[C@@H]3CN[C@H](CNS(N)(=O)=O)C3)[C@@H](C)[C@@H]12	.	.	.	.	.	18.9%
CC[C@@H]([C@H](C)O)n1ncn(-c2ccc(N3CCN(c4ccc(OCC5CO[C@@](Cn6cncn6)(c6ccc(F)cc6F)C5)cc4)CC3)cc2)c1=O (some centres not stated)	.	.	.	.	.	3.7%
COc1ccc(CNc2ncnc3c2cnn3-c2ccc(C)c(C)c2)cc1	0.0%	15.4%	0.5%	?	2.1%	i
CC(=O)NC(CS)C(=O)O (configuration not stated)	.	.	.	.	.	-22.9%

Compound activity deposited in PubChem BioAssay by National Center for Advancing Translational Sciences (NCATS).
